Results filed as inconclusive are left out. Activity calls are given as the source filed them. Unless noted, calls follow the shape of the dose curve; as a rule, active = well fitted curve in the direction sought with a large enough effect in the repeat runs; inconclusive = weak or mixed curves; inactive = no such curve, though single readings can be large; an effect the other way counts as inactive or inconclusive. Where a SMILES comes first, the peptide text is derived from it.
Legend:
[1] = molecular target: Peroxisome proliferator-activated receptor gamma (Homo sapiens) (UniProt P37231); experiment: qHTS assay to identify small molecule antagonists of the peroxisome proliferator-activated receptor gamma (PPARg) signaling pathway (AID 743191; calls by dose curve; also: series mostly up to about 63 µM; nearly all actives have a fitted effect of over 30% in size)
Sequence of Peroxisome proliferator-activated receptor gamma (Homo sapiens) (P37231 whole entry, looked up): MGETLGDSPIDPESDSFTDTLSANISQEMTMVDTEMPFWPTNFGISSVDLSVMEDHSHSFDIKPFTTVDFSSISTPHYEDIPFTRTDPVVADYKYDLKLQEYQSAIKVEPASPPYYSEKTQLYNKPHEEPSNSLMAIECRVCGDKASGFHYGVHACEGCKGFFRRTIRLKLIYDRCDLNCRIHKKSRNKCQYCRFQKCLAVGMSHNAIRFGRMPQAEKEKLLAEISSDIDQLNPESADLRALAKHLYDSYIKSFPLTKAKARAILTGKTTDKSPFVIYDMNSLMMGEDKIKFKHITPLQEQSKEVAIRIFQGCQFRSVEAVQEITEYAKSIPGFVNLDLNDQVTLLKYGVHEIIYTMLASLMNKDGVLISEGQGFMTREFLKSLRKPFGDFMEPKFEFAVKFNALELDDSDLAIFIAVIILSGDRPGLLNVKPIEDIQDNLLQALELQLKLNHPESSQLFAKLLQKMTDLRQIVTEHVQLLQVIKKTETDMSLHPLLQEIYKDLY
How it was run: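 GeneBLAzer PPARg UAS-bla HEK293H cells, 5 h post-plating, exposed to compounds 17 h at 37C. LiveBLAzer B/G FRET substrate added for 1 h at room temperature; beta-lactamase reporter read by fluorescence intensity.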

[2] = qHTS assay to identify small molecule antagonists of the peroxisome proliferator-activated receptor gamma (PPARg) signaling pathway - cell viability counter screen (AID 743194); also: nearly all actives have a fitted effect of over 55% in size
How it was run: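 Cytotoxicity counter screen in PPARg-bla HEK293H cells, same wells as reporter assay. Compounds plus 50 nM rosiglitazone (final) for 17 h at 37 C, then viability read by CellTiter-Glo luminescence.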

[3] = qHTS assay for small molecule agonists of the antioxidant response element (ARE) signaling pathway (AID 743202; active = well fitted activation curve with a large enough effect in the signal ratio in the repeat runs, not every such curve was filed as active; the % refers to the signal ratio)
How it was run: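 Agonist mode reporter screen: HepG2 cells with ARE-controlled beta-lactamase are incubated with test compounds for 16 h at 37 C, and beta-lactamase activity is measured as fluorescence of cleaved B/G FRET substrate.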

[4] = qHTS assay for small molecule agonists of the antioxidant response element (ARE) signaling pathway - cell viability counter screen (AID 743203; calls by dose curve; also: nearly all actives have a fitted effect of over 55% in size)
How it was run: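 Seeded at 2,000 cells/well, ARE-bla HepG2 cells were incubated 5 hrs before compound addition. After 16 hrs of treatment at 37C with 5% CO2, CellTiter-Glo reagent was added and luminescence read 30 min later.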

[5] = qHTS assay for small molecule activators of the heat shock response signaling pathway - cell viability counter screen (AID 743209); also: nearly all actives have a fitted effect of over 50% in size
How it was run: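 First, HSE-bla HeLa cells were seeded at 1500 cells/well and kept overnight at 37 C. Next, compounds were pinned in and incubated 5 h. After the FRET substrate step, CellTiter-Glo was added and luminescence read 30 min later.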

[6] = qHTS assay for small molecule activators of the heat shock response signaling pathway (AID 743210; active = well fitted activation curve with a large enough effect in the signal ratio in the repeat runs, with a control signal flat, not every such curve was filed as active; the % refers to the signal ratio;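 also: HeLa cells with beta-lactamase reporter driven by heat shock elements; series mostly up to about 63 µM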)
How it was run: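 Quantitative high-throughput format using an engineered HeLa line in which heat shock response elements drive beta-lactamase; after 5 h with compound, cells received a B/G FRET substrate and fluorescence was read.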

[7] = qHTS assay to identify small molecule agonists of the peroxisome proliferator-activated receptor delta (PPARd) signaling pathway - cell viability counter screen (AID 743211); also: nearly all actives have a fitted effect of over 55% in size
How it was run: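 HEK293H PPARd-bla, 3000 cells/well; 5 h preincubation 37C/5% CO2; cpd in DMSO, 17 h 37C; B/G FRET substrate 2 h RT; CellTiter-Glo 30 min RT, luminescence.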

[8] = molecular target: Peroxisome proliferator-activated receptor delta (Homo sapiens) (UniProt Q03181); experiment: qHTS assay to identify small molecule agonists of the peroxisome proliferator-activated receptor delta (PPARd) signaling pathway (AID 743212; calls by dose curve)
Sequence of Peroxisome proliferator-activated receptor delta (Homo sapiens) (Q03181 whole entry, looked up): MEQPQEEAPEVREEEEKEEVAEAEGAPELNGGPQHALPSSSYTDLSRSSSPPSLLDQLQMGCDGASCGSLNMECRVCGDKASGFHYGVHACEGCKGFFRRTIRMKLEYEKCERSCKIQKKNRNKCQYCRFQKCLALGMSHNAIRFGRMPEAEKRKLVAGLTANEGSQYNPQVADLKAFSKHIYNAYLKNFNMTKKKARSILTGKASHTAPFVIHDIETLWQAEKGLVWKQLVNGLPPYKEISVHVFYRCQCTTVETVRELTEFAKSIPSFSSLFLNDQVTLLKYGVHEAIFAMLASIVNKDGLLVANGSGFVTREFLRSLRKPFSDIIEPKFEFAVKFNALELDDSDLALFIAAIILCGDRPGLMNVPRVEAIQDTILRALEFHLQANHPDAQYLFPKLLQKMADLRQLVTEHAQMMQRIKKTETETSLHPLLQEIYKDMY
How it was run: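 Quantitative high-throughput agonist screen in a HEK293H beta-lactamase reporter line under UAS control. Compounds in DMSO, at 37 C. Fluorescence read after 2 h with FRET substrate at room temperature.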

[9] = molecular target: Peroxisome proliferator-activated receptor delta (Homo sapiens) (UniProt Q03181); experiment: qHTS assay to identify small molecule antagonists of the peroxisome proliferator-activated receptor delta (PPARd) signaling pathway (AID 743215; active = well fitted inhibition curve with a large enough effect in the signal ratio in the repeat runs, not every such curve was filed as active; the % refers to the signal ratio;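 also: cells stimulated with agonist L165041 at 300 nM final during compound exposure; series mostly up to about 62 µM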)
How it was run: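 Inhibition of L165041-driven (300 nM final) PPARd signaling is scored in HEK293H UAS-bla cells. Exposure lasts 17 h at 37 C; beta-lactamase activity is then read by FRET substrate fluorescence after 2 h at room temperature.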

[10] = molecular target: Bile acid receptor (Homo sapiens) (UniProt Q96RI1); experiment: qHTS assay to identify small molecule antagonists of the farnesoid-X-receptor (FXR) signaling pathway (AID 743217; active = well fitted inhibition curve with a large enough effect in the signal ratio in the repeat runs, not every such curve was filed as active; the % refers to the signal ratio)
Sequence of Bile acid receptor (Homo sapiens) (Q96RI1 whole entry, looked up): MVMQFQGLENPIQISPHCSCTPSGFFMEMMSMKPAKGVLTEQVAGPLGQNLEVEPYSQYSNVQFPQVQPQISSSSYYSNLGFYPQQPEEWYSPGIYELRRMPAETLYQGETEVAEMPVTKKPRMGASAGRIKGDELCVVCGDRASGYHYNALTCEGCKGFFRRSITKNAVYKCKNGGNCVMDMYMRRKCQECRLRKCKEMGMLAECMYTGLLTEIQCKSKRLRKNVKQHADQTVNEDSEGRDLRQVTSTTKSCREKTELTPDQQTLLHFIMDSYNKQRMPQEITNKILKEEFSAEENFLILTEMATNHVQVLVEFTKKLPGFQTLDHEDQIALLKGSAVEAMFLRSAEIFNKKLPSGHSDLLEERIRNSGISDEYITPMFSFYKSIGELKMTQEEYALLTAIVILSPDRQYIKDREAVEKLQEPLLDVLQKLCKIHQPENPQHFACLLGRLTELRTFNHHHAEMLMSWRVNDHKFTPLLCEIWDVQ
How it was run: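 Antagonist mode against 50 uM (final) chenodeoxycholic acid stimulation in FXR-bla HEK 293T cells, 16 h at 37 °C. Inhibition detected as reduced beta-lactamase activity via LiveBLAzer B/G FRET fluorescence after 2 h at room temperature.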

[11] = qHTS assay to identify small molecule agonists of the farnesoid-X-receptor (FXR) signaling pathway - cell viability counter screen (AID 743218); also: nearly all actives have a fitted effect of over 45% in size
How it was run: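 Cytotoxicity counter-screen run in parallel, same wells: FXR-UAS-bla HEK 293T cells dosed 16 h at 37 C, viability read by CellTiter-Glo luminescence after 30 min at room temperature.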

[12] = molecular target: Bile acid receptor (Homo sapiens) (UniProt Q96RI1); experiment: qHTS assay to identify small molecule agonists of the farnesoid-X-receptor (FXR) signaling pathway (AID 743220; active = well fitted activation curve with a large enough effect in the signal ratio in the repeat runs, not every such curve was filed as active; the % refers to the signal ratio)
How it was run: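 Beta-lactamase reporter under UAS control in GeneBLAzer FXR HEK 293T cells (5000/well) measured with LiveBLAzer FRET substrate after 2 h at room temperature. Compound exposure lasted 16 h at 37C.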

[13] = qHTS assay to identify small molecule antagonists of the farnesoid-X-receptor (FXR) signaling pathway - cell viability counter screen (AID 743221; active = well fitted cell-killing curve with a large enough effect in the repeat runs, not every such curve was filed as active; also: nearly all actives have a fitted effect of over 50% in size)
How it was run: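 Luminescence from CellTiter-Glo measures cytotoxicity in GeneBLAzer FXR-UAS-bla HEK 293T cells. Cells were exposed to compounds with 50 uM chenodeoxycholic acid (final) for 16 h at 37 C, in wells also used for the reporter readout.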

[14] = molecular target: Vitamin D3 receptor (Homo sapiens) (UniProt P11473); experiment: qHTS assay to identify small molecule agonists of the vitamin D receptor (VDR) signaling pathway (AID 743222; calls by dose curve)
Sequence of Vitamin D3 receptor (Homo sapiens) (P11473 whole entry, looked up): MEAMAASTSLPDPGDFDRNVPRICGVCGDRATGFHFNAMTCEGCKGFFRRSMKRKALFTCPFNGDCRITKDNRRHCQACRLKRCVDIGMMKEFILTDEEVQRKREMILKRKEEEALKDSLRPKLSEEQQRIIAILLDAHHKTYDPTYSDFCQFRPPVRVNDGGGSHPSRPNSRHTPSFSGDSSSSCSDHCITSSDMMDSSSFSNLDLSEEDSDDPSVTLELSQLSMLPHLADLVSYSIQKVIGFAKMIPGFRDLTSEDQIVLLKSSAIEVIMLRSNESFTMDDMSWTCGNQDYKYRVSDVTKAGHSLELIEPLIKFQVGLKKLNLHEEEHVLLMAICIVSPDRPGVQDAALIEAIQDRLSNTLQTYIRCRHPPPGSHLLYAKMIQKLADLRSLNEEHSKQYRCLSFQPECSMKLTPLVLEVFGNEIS
How it was run: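 Quantitative HTS agonist-mode screen: compounds in DMSO were pin-transferred onto VDR-bla cells and incubated 16 h at 37C, 5% CO2. Reporter activity was detected with LiveBLAzer B/G FRET substrate after 2 h at room temperature.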

[15] = molecular target: Vitamin D3 receptor (Homo sapiens) (UniProt P11473); experiment: qHTS assay to identify small molecule antagonists of the vitamin D receptor (VDR) signaling pathway (AID 743223; active = well fitted inhibition curve with a large enough effect in the signal ratio in the repeat runs, not every such curve was filed as active; the % refers to the signal ratio)
How it was run: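 Antagonist mode uses 1alpha,25-dihydroxyvitamin D3 at 3 nM final as stimulus. VDR-bla cells receive compounds in DMSO, incubate 16 h at 37C, then a beta-lactamase FRET substrate for 2 h at room temperature before fluorescence measurement.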

[16] = qHTS assay to identify small molecule antagonists of the peroxisome proliferator-activated receptor delta (PPARd) signaling pathway - cell viability counter screen (AID 743213); also: nearly all actives have a fitted effect of over 50% in size
How it was run: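 Viability counter-screen, qHTS format: PPARd-bla HEK293H, L165041 300 nM final, 17 h compound exposure at 37 C, CellTiter-Glo luminescence after 30 min RT.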

[17] = qHTS assay to identify small molecule agonists of the vitamin D receptor (VDR) signaling pathway - cell viability counter screen (AID 743224); also: series mostly up to about 63 µM; nearly all actives have a fitted effect of over 50% in size
How it was run: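 Viability is measured in the same wells as the VDR-bla reporter assay: after 16 h compound treatment and 2 h substrate loading, CellTiter-Glo is added and luminescence read 30 min later.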

[18] = qHTS assay to identify small molecule that activate the aryl hydrocarbon receptor (AhR) signaling pathway - cell viability counter screen (AID 743086);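 also: HepG2 liver cells carrying the AhR DRE luciferase reporter; series mostly up to about 70 µM; nearly all actives have a fitted effect of over 45% in size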
How it was run: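 HepG2-AhR-luc (HG2L7.5c1) cells, 4000/well, treated 24 h at 37 C with compound; viability measured as CellTiter-Fluor fluorescence after 30 min in the same wells as the luciferase read.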

[19] = molecular target: Peroxisome proliferator-activated receptor gamma (Homo sapiens) (UniProt P37231); experiment: qHTS assay to identify small molecule agonists of the peroxisome proliferator-activated receptor gamma (PPARg) signaling pathway (AID 743094; active = well fitted activation curve with a large enough effect in the signal ratio in the repeat runs, not every such curve was filed as active; the % refers to the signal ratio)
How it was run: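 Quantitative HTS agonist mode: stable HEK293H line with UAS-beta-lactamase reporter under PPARg control, 17 h compound exposure at 37C, fluorescence after 1 h FRET substrate loading at room temperature.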

Measured: Potency

OC1(c2ccc(Cl)cc2)CCNCC1
not listed: [16] | [17] | [18] | [19]
inactive: all other assays above

COc1cc(OC)nc(O[C@H](C(=O)O)C(OC)(c2ccccc2)c2ccccc2)n1
not listed: [1] | [6] | [8] | [9] | [10] | [12] | [18] | [19]
inactive: all other assays above

C=CCSSCCC
not listed: [3] | [7] | [10] | [12]
inactive: all other assays above

CC(C)C[C@@H]1[C@H](c2ccccc2)OC(=O)N1CCCN1CCCCCC1
not listed: [3] | [7] | [10] | [12] | [14] | [15] | [18] | [19]
inactive: all other assays above

C/C(=C1\CCOC(=O)S1)N(C=O)Cc1cnc(C)nc1N
inactive: [4] | [6] | [8] | [16] | [9] | [10] | [12] | [13] | [14] | [15]

CC(=O)C1C(=O)C=C(C)OC1=O (stereo unspecified)
not listed: [1] | [2] | [3] | [9]
inactive: all other assays above

O=C1OCCO1
not listed: [2] | [3] | [15] | [16]
inactive: all other assays above

CCC(=O)Oc1ccc2c(c1)CC[C@@H]1[C@@H]2CC[C@@]2(C)[C@H]1C[C@@H](OC(=O)CC)[C@@H]2OC(=O)CC
not listed: [2] | [6] | [8] | [9] | [13] | [18] | [19]
inactive: all other assays above

CCN1CCCC1CN (stereo unspecified)
not listed: [3] | [5] | [6] | [10] | [11] | [12] | [18] | [19]
inactive: all other assays above

[O-][n+]1cccc(/C(Cl)=N/OC[C@@H](O)CN2CCCCC2)c1
not listed: [1] | [10] | [12] | [14] | [15] | [18] | [19]
inactive: all other assays above

CCOc1ccccc1OCC1CNCCO1 (stereo unspecified)
not listed: [3] | [9] | [10] | [12] | [18] | [19]
inactive: all other assays above

CCC(C(=O)OCCN1CCOC(c2ccccc2)C1C)c1ccccc1 (stereo unspecified)
not listed: [1] | [9] | [10] | [12] | [15] | [18] | [19]
inactive: all other assays above

COc1cc2c(cc1OC)CN(C(=O)[C@H](C)N[C@@H](CCc1ccccc1)C(=O)O)[C@H](C(=O)O)C2
not listed: [1] | [10] | [12] | [14] | [15] | [18] | [19]
inactive: all other assays above

CCCCCc1cccc(=O)o1
not listed: [1] | [3] | [5] | [15]
inactive: all other assays above

COC(=O)CCCCC(CCSS/C(CCO)=C(\C)N(C=O)Cc1cnc(C)nc1N)SC(C)=O (stereo unspecified)
not listed: [5] | [14] | [15] | [16] | [17] | [18] | [19]
inactive: all other assays above

C[C@H]1[C@@H](c2ccccc2)NC(=O)N1C
not listed: [2]
inactive: all other assays above

COCCc1ccccn1
inactive: [1] | [3] | [4] | [6] | [8] | [16] | [9] | [11] | [13] | [17]

Cc1cc(-c2ccccc2)nnc1NCCN1CCOCC1
not listed: [3] | [9] | [10] | [12] | [13] | [16] | [17]
inactive: all other assays above

CC(C)NC(=O)c1ccc(C=O)cc1
not listed: [1] | [3] | [10] | [12] | [18] | [19]
inactive: all other assays above

COc1cc2c(cc1OC)C(=O)C(CC1CCN(Cc3ccccc3)CC1)C2 (stereo unspecified)
not listed: [1] | [3] | [9] | [10] | [14] | [15]
inactive: all other assays above

CC(=O)N[C@@H](CO)C(=O)N[C@@H](CC(=O)O)C(=O)N[C@@H](CCCCN)C(=O)N1CCC[C@H]1C(=O)O (Ac-SDKP-OH)
not listed: [17] | [18] | [19]
inactive: all other assays above

CCN(CC)CCN
not listed: [8] | [9] | [18] | [19]
inactive: all other assays above

O=C(CCCl)NCCc1ccccc1
not listed: [1] | [5] | [18] | [19]
inactive: all other assays above

CC12CCC(C1)C(C)(C)C2O (stereo unspecified)
not listed: [2] | [3] | [6] | [13] | [17]
inactive: all other assays above

N#Cc1ccccc1O
not listed: [1]
inactive: all other assays above

O=C(O)CONC(=O)c1ccccc1
not listed: [1] | [15] | [19]
inactive: all other assays above
